# Results from publication PMC11006913.
# Changes are numbered by the printed parent chain.
# Legend:
# Test in all cases: PBM; 200 nM protein, PBS
# Conditions in all cases: dsDNA, one strand shown
# HOXB9 [1] = biological target: HOXB9 (Homo sapiens, UniProt P17482 171-250, T197M)
# HOXC9 [2] = biological target: HOXC9 (Homo sapiens, UniProt P31274 178-260, K195R)
# VENTX [3] = biological target: T1, VENTX (Homo sapiens, UniProt O95231 78-163)
# T1 sequence: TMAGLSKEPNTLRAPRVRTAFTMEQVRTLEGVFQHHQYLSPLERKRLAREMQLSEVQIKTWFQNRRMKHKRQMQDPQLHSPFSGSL
# PAX4 [4] = biological target: T2, PAX4 (Homo sapiens, UniProt O43316 9-242, R200K)
# T2 sequence: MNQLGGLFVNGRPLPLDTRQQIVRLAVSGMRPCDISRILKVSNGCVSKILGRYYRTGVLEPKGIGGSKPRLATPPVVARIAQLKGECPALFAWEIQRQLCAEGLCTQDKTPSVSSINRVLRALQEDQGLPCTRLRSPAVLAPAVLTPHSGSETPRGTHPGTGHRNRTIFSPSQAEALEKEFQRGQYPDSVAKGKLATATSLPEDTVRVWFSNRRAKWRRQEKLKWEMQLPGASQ
# VENTX [5] = biological target: T3, VENTX (Homo sapiens, UniProt O95231 78-163, Y115F)
# T3 sequence: T1 sequence with Y38F
# PAX4 [6] = biological target: T4, PAX4 (Homo sapiens, UniProt O43316 9-242)
# T4 sequence: T2 sequence with K192R
# HOXB9 [7] = biological target: HOXB9 (Homo sapiens, UniProt P17482 171-250)
# PAX4 [8] = biological target: T5, PAX4 (Homo sapiens, UniProt O43316 9-242, R200Q)
# T5 sequence: T2 sequence with K192Q
# HOXC9 [9] = biological target: HOXC9 (Homo sapiens, UniProt P31274 178-260, R193K)
# HOXA2 [10] = biological target: HOXA2 (Homo sapiens, UniProt O43364 129-215, R185K)
# PAX4 [11] = biological target: T6, PAX4 (Homo sapiens, UniProt O43316 9-242, F177V)
# T6 sequence: T2 sequence with F169V, K192R
# HOXC10 = HOXC10 (Homo sapiens, UniProt Q9NYD6 254-340, K271E)
# PAX4 [12] = biological target: T7, PAX4 (Homo sapiens, UniProt O43316 9-242, F177Y)
# T7 sequence: T2 sequence with F169Y, K192R
# HOXB9 [13] = biological target: HOXB9 (Homo sapiens, UniProt P17482 171-250, R186Q)
# HOXC9 [14] = biological target: HOXC9 (Homo sapiens, UniProt P31274 178-260, R222W)
# PAX4 [15] = biological target: T8, PAX4 (Homo sapiens, UniProt O43316 9-242, R227W)
# T8 sequence: T2 sequence with K192R, R219W
# HOXA2 [16] = biological target: HOXA2 (Homo sapiens, UniProt O43364 129-215, Y150S)
# HOXA2 [17] = biological target: HOXA2 (Homo sapiens, UniProt O43364 129-215)
# NKX2-5 [18] = biological target: NKX2-5 (Homo sapiens, UniProt P52952 125-210, R139K)
# NKX2-5 [19] = biological target: NKX2-5 (Homo sapiens, UniProt P52952 125-210)
# Chain of NKX2-5 (Homo sapiens, UniProt P52952 125-210) (P52952 125-210): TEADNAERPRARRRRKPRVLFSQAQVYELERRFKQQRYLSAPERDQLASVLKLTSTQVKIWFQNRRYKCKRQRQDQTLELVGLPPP
# Chain of HOXB9 (Homo sapiens, UniProt P17482 171-250) (P17482 171-250): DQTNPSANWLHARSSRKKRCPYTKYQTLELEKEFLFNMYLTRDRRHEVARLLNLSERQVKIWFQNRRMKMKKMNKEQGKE
# Chain of HOXC9 (Homo sapiens, UniProt P31274 178-260, R193K) (P31274 178-260 R193K): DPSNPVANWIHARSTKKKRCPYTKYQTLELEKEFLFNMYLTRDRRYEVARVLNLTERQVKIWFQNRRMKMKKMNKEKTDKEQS
# Chain of HOXA2 (Homo sapiens, UniProt O43364 129-215, R185K) (O43364 129-215 R185K): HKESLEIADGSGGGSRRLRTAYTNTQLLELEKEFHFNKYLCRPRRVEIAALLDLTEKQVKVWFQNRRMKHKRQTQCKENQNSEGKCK
# Chain of HOXB9 (Homo sapiens, UniProt P17482 171-250, R186Q) (P17482 171-250 R186Q): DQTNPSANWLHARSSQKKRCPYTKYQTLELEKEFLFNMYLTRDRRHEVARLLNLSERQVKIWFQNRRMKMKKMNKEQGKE
# Chain of HOXB9 (Homo sapiens, UniProt P17482 171-250, T197M) (P17482 171-250 T197M): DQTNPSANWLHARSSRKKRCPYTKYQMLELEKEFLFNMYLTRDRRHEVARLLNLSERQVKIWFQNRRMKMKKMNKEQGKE
# Chain of HOXC9 (Homo sapiens, UniProt P31274 178-260, R222W) (P31274 178-260 R222W): as the sequence (P31274 178-260 R193K) above, with K16R, R45W counted along it
# Chain of HOXA2 (Homo sapiens, UniProt O43364 129-215) (O43364 129-215): as the sequence (O43364 129-215 R185K) above, with K57R counted along it
# Chain of HOXC9 (Homo sapiens, UniProt P31274 178-260, K195R) (P31274 178-260 K195R): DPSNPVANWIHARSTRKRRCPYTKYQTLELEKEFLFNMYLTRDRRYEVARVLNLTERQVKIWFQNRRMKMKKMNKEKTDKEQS
# Chain of HOXA2 (Homo sapiens, UniProt O43364 129-215, Y150S) (O43364 129-215 Y150S): as the sequence (O43364 129-215 R185K) above, with Y22S, K57R counted along it
# Chain of HOXC10 (Q9NYD6 254-340 K271E): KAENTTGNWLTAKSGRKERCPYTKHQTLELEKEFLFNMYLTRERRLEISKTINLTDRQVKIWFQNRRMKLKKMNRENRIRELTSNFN
# Chain of NKX2-5 (Homo sapiens, UniProt P52952 125-210, R139K) (P52952 125-210 R139K): as the sequence (P52952 125-210) above, with R15K counted along it
sequence,measurement,setting,value
ATTAATTG,binding signal,HOXB9 [1],"10.3 upbm affinity estimate (log intensity, higher = more binding, comparable within an allelic series)"
same,binding signal,HOXC9 [2],"12.8 upbm affinity estimate (log intensity, higher = more binding, comparable within an allelic series)"
same,binding signal,VENTX [3],"12.8 upbm affinity estimate (log intensity, higher = more binding, comparable within an allelic series)"
same,binding signal,PAX4 [4],"11.8 upbm affinity estimate (log intensity, higher = more binding, comparable within an allelic series)"
same,binding signal,VENTX [5],"11.9 upbm affinity estimate (log intensity, higher = more binding, comparable within an allelic series)"
same,binding signal,PAX4 [6],"12.4 upbm affinity estimate (log intensity, higher = more binding, comparable within an allelic series)"
same,binding signal,HOXB9 [7],"12.2 upbm affinity estimate (log intensity, higher = more binding, comparable within an allelic series)"
same,binding signal,PAX4 [8],"12.2 upbm affinity estimate (log intensity, higher = more binding, comparable within an allelic series)"
same,binding signal,HOXC9 [9],"12.7 upbm affinity estimate (log intensity, higher = more binding, comparable within an allelic series)"
same,binding signal,HOXA2 [10],"13.5 upbm affinity estimate (log intensity, higher = more binding, comparable within an allelic series)"
same,binding signal,PAX4 [11],"10.7 upbm affinity estimate (log intensity, higher = more binding, comparable within an allelic series)"
same,binding signal,HOXC10,"12.2 upbm affinity estimate (log intensity, higher = more binding, comparable within an allelic series)"
same,binding signal,PAX4 [12],"11.2 upbm affinity estimate (log intensity, higher = more binding, comparable within an allelic series)"
same,binding signal,HOXB9 [13],"11.8 upbm affinity estimate (log intensity, higher = more binding, comparable within an allelic series)"
same,binding signal,HOXC9 [14],"11.2 upbm affinity estimate (log intensity, higher = more binding, comparable within an allelic series)"
same,binding signal,PAX4 [15],"11 upbm affinity estimate (log intensity, higher = more binding, comparable within an allelic series)"
same,binding signal,HOXA2 [16],"11 upbm affinity estimate (log intensity, higher = more binding, comparable within an allelic series)"
same,binding signal,HOXA2 [17],"12.6 upbm affinity estimate (log intensity, higher = more binding, comparable within an allelic series)"
GCAATTAA,binding signal,HOXB9 [1],"10.5 upbm affinity estimate (log intensity, higher = more binding, comparable within an allelic series)"
same,binding signal,HOXC9 [2],"13.1 upbm affinity estimate (log intensity, higher = more binding, comparable within an allelic series)"
same,binding signal,VENTX [3],"12.8 upbm affinity estimate (log intensity, higher = more binding, comparable within an allelic series)"
same,binding signal,VENTX [5],"11.9 upbm affinity estimate (log intensity, higher = more binding, comparable within an allelic series)"
same,binding signal,HOXB9 [7],"12.6 upbm affinity estimate (log intensity, higher = more binding, comparable within an allelic series)"
same,binding signal,PAX4 [8],"12 upbm affinity estimate (log intensity, higher = more binding, comparable within an allelic series)"
same,binding signal,HOXC9 [9],"13 upbm affinity estimate (log intensity, higher = more binding, comparable within an allelic series)"
same,binding signal,HOXA2 [10],"13.4 upbm affinity estimate (log intensity, higher = more binding, comparable within an allelic series)"
same,binding signal,HOXC10,"12.6 upbm affinity estimate (log intensity, higher = more binding, comparable within an allelic series)"
same,binding signal,HOXB9 [13],"12.4 upbm affinity estimate (log intensity, higher = more binding, comparable within an allelic series)"
same,binding signal,HOXC9 [14],"11.1 upbm affinity estimate (log intensity, higher = more binding, comparable within an allelic series)"
same,binding signal,HOXA2 [16],"10.8 upbm affinity estimate (log intensity, higher = more binding, comparable within an allelic series)"
same,binding signal,HOXA2 [17],"12.6 upbm affinity estimate (log intensity, higher = more binding, comparable within an allelic series)"
ATAATTAC,binding signal,HOXB9 [1],"10.5 upbm affinity estimate (log intensity, higher = more binding, comparable within an allelic series)"
same,binding signal,HOXC9 [2],"13 upbm affinity estimate (log intensity, higher = more binding, comparable within an allelic series)"
same,binding signal,VENTX [3],"12.5 upbm affinity estimate (log intensity, higher = more binding, comparable within an allelic series)"
same,binding signal,PAX4 [4],"11.8 upbm affinity estimate (log intensity, higher = more binding, comparable within an allelic series)"
same,binding signal,VENTX [5],"12 upbm affinity estimate (log intensity, higher = more binding, comparable within an allelic series)"
same,binding signal,PAX4 [6],"12.3 upbm affinity estimate (log intensity, higher = more binding, comparable within an allelic series)"
same,binding signal,HOXB9 [7],"12.1 upbm affinity estimate (log intensity, higher = more binding, comparable within an allelic series)"
same,binding signal,PAX4 [8],"12.3 upbm affinity estimate (log intensity, higher = more binding, comparable within an allelic series)"
same,binding signal,HOXC9 [9],"12.9 upbm affinity estimate (log intensity, higher = more binding, comparable within an allelic series)"
same,binding signal,HOXA2 [10],"13.9 upbm affinity estimate (log intensity, higher = more binding, comparable within an allelic series)"
same,binding signal,PAX4 [11],"10.8 upbm affinity estimate (log intensity, higher = more binding, comparable within an allelic series)"
same,binding signal,HOXC10,"12.4 upbm affinity estimate (log intensity, higher = more binding, comparable within an allelic series)"
same,binding signal,PAX4 [12],"11.2 upbm affinity estimate (log intensity, higher = more binding, comparable within an allelic series)"
same,binding signal,HOXB9 [13],"11.9 upbm affinity estimate (log intensity, higher = more binding, comparable within an allelic series)"
same,binding signal,HOXC9 [14],"11.1 upbm affinity estimate (log intensity, higher = more binding, comparable within an allelic series)"
same,binding signal,PAX4 [15],"11.2 upbm affinity estimate (log intensity, higher = more binding, comparable within an allelic series)"
same,binding signal,HOXA2 [16],"11.1 upbm affinity estimate (log intensity, higher = more binding, comparable within an allelic series)"
same,binding signal,HOXA2 [17],"13.1 upbm affinity estimate (log intensity, higher = more binding, comparable within an allelic series)"
AACGCGGA,binding signal,NKX2-5 [18],"8.76 upbm affinity estimate (log intensity, higher = more binding, comparable within an allelic series)"
same,binding signal,NKX2-5 [19],"8.8 upbm affinity estimate (log intensity, higher = more binding, comparable within an allelic series)"
CTTAATTA,binding signal,HOXB9 [1],"10.2 upbm affinity estimate (log intensity, higher = more binding, comparable within an allelic series)"
same,binding signal,HOXC9 [2],"12.7 upbm affinity estimate (log intensity, higher = more binding, comparable within an allelic series)"
same,binding signal,VENTX [3],"12.9 upbm affinity estimate (log intensity, higher = more binding, comparable within an allelic series)"
same,binding signal,PAX4 [4],"12.1 upbm affinity estimate (log intensity, higher = more binding, comparable within an allelic series)"
same,binding signal,VENTX [5],"12.3 upbm affinity estimate (log intensity, higher = more binding, comparable within an allelic series)"
same,binding signal,PAX4 [6],"12.7 upbm affinity estimate (log intensity, higher = more binding, comparable within an allelic series)"
same,binding signal,HOXB9 [7],"11.8 upbm affinity estimate (log intensity, higher = more binding, comparable within an allelic series)"
same,binding signal,PAX4 [8],"12.6 upbm affinity estimate (log intensity, higher = more binding, comparable within an allelic series)"
same,binding signal,HOXC9 [9],"12.6 upbm affinity estimate (log intensity, higher = more binding, comparable within an allelic series)"
same,binding signal,HOXA2 [10],"13.8 upbm affinity estimate (log intensity, higher = more binding, comparable within an allelic series)"
same,binding signal,PAX4 [11],"11 upbm affinity estimate (log intensity, higher = more binding, comparable within an allelic series)"
same,binding signal,HOXC10,"12.2 upbm affinity estimate (log intensity, higher = more binding, comparable within an allelic series)"
same,binding signal,PAX4 [12],"11.5 upbm affinity estimate (log intensity, higher = more binding, comparable within an allelic series)"
same,binding signal,HOXB9 [13],"11.5 upbm affinity estimate (log intensity, higher = more binding, comparable within an allelic series)"
same,binding signal,HOXC9 [14],"11.1 upbm affinity estimate (log intensity, higher = more binding, comparable within an allelic series)"
same,binding signal,PAX4 [15],"11.3 upbm affinity estimate (log intensity, higher = more binding, comparable within an allelic series)"
same,binding signal,HOXA2 [16],"11 upbm affinity estimate (log intensity, higher = more binding, comparable within an allelic series)"
same,binding signal,HOXA2 [17],"13.1 upbm affinity estimate (log intensity, higher = more binding, comparable within an allelic series)"
AGACCGCG,binding signal,NKX2-5 [18],"8.9 upbm affinity estimate (log intensity, higher = more binding, comparable within an allelic series)"
same,binding signal,NKX2-5 [19],"8.83 upbm affinity estimate (log intensity, higher = more binding, comparable within an allelic series)"
